Inconclusive results are not listed. A number with no mark means an inactive call. Calls come from the whole dose curve; as a rule, active = well fitted cell-killing curve with a large enough effect; inconclusive = small, poorly fitted or top-dose-only effect; inactive = flat fitted curve, though single readings scatter.
assay: Cell Viability - LYMP2-002 (AID 977); settings: LYMP2-002 lymphoblastoid cell viability, qHTS; series mostly up to 92.2 µM; activity change, negative = cytotoxic: at the top concentration;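 note: compound exposure lasted 24 h at 37 °C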
Description: NIH Chemical Genomics Center [NCGC]
NIH Molecular Libraries Screening Centers Network [MLSCN]
National Institutes of Environmental Health Sciences [NIEHS]
National Toxicology Program [NTP]
We have developed a 1536-well cell-based assay for quantitative high throughput screening (qHTS) against a number of cell lines to determine in vitro cytotoxicity of small molecules. This particular assay uses a human lymphoblastoid cell line (LYMP2-002) purchased from Coriell Institute for Medical Research.
NCGC Assay Protocol Summary:
The CellTiter-Glo luminescent cell viability assay (Promega) is a homogeneous method to measure the number of viable cells in culture. The end point readout of this assay is based on quantitation of intracellular ATP, an indicator of metabolic activity, using the luciferase reaction. Luciferase catalyzes the oxidation of beetle Luciferin to oxyluciferin and light in the presence of ATP. The luminescent signal is proportional to amount of ATP present.
Using the CellTiter-Glo luminescent cell viability assay, the amount of cellular ATP was measured in the lymphoblastoid cell line with complete culture medium following compound treatment for 24 hours. The assay was performed in opaque white Kalypsys 1536-well plates. In the screen, tetraoctylammonium bromide was used as positive control. Library compounds were measured for their ability to cause acute toxicity in the cell line, as reflected by a decrease in intracellular ATP levels, in a concentration-dependent manner. […] AC50 values were determined from concentration-response data modeled with the standard Hill equation.
qHTS protocol for CellTiter Glo lymphoblastoid cellular assay
[Step] [Parameter] [Value] [Description]
1. Reagent; 5 uL; 2500 lymphoblastoid cells/well
2. Time; 5 hr; 37 C incubation
4. Controls; 23 nL; Tetraoctylammonium bromide 6.4pM to 92 uM
5. Time; 24 hr; 37 C incubation
6. Reagent; 5 uL; CellTiter Glo reagent
7. Time; 30 min; Room Temperature
8. Detection; Luminescence; Viewlux plate reader
Keywords: cell viability, cytotoxicity, lymphoblastoid cell line, luminescence, NTPHTS, NTPHTS_NCGC, NIEHS, DSSTox, MLSMR, MLSCN, NIH Roadmap, qHTS, NCGC

SMILES	activity change, negative = cytotoxic [%]
Clc1ccc(Cl)c(Cl)c1	5.03
N#CCCC#N	9.63
COC(=O)Nc1cccc(OC(=O)Nc2cccc(C)c2)c1	3.06
CCN(CC)N=O	-1.45
C=CCOCC1CO1 (stereo not given)	-4.03
ClCCBr	-25.1
Oc1cc(Cl)c(Cl)c(Cl)c1Cl	-29.2
C=CC(=O)OC	5.64
CCOP(=S)(OCC)SCCSCC	-1.41
CC(C)[C@]12CC(=O)[C@H](C)[C@H]1C2	-2.02
CC(C)(COCC1CO1)COCC1CO1 (stereo not given)	1.6
N#CC(O)c1ccccc1 (stereo not given)	11.8
CC(C)(Cl)Cl	-4.52
CN(C)c1ccc(N(C)C)cc1	-40.6
CCCC[N+](=O)[O-]	9.76
CCBr	6.37
Nc1ncc([N+](=O)[O-])s1	-4.32
ClCc1ccccn1	8.61
CCOP(=O)(OCC)OCC	-4.82
O=C(O)C(Br)Br	-3.33

SMILES	activity change, negative = cytotoxic [%]
Clc1ccc(C(Cl)(Cl)Cl)cc1Cl	-9.91
O=c1ccc(=O)[nH][nH]1	0.021
NNC(N)=S	-15.7
O=[N+]([O-])c1c(Cl)c(Cl)c(Cl)c(Cl)c1Cl	-8.05
Clc1ccc(C(c2ccccc2Cl)C(Cl)(Cl)Cl)cc1 (stereo not given)	-2.58
Nc1ccc(Cl)c(Cl)c1	0.784
COC(C)(C)C	-2.59
Cc1ccc(N=C=O)cc1N=C=O	-9.54
CCC#N	-7.29
Nc1ccc([N+](=O)[O-])cc1N	-15.8
ClP(Cl)(Cl)(Cl)Cl	10.1
CC(=O)CCC(C)=O	-12.8
Cc1cc(-c2cc(C)c(N)c(C)c2)cc(C)c1N	6.34
[O-][Cl+]O	9.37
[O-][Cl+2]([O-])O	-3.61
C[N+](=O)[O-]	-6.53
CSSC	4.61
c1ccc(C2CO2)cc1 (stereo not given)	19.4
N#CCc1ccccc1	7.49
COc1ccccc1N	-6.39

From PubChem BioAssay (NCATS)
